Data reported in PubChem BioAssay (NCI).
“And” between values parts separate entries of the source, which are not always exact repeats. Identical values can stand only once. This is part of a sample that, as a whole, favours compounds with a hit. Of some 83,000 tested, about 20% had one in any assay.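 Interpretation: 100, growth as untreated; towards 0, rising growth inhibition; 0, no net growth; 0 to -100, cell death. Compounds scoring below 10 were considered active.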 The source made the active and inactive calls.

Tested on: MDA-MB-468 breast
Test: NCI-60 one-dose screen, 48 h (100 = growth as untreated, 0 = no growth, -100 = all killed)
Settings: 10 µM unless noted

Compound | growth
N#C/C(=C\c1ccc(-c2cccc(Cl)c2)o1)C(=O)Nc1ncc(Cc2ccc(Cl)cc2)s1 | 47% (inactive)
COc1nc2ccccc2cc1-c1nc2c(cnn2-c2ccccc2)c(=O)[nH]1 | 35.9% (inactive)
O=C(Cc1ccccc1)C(F)(F)F | 111% (inactive)
O=C1C=CC(=O)N1c1cccc(N2C(=O)C=CC2=O)c1 | 51.5% (inactive)
COc1ccc(/C=C2\COc3ccc(O)cc3C2=O)c(OC)c1 | -1.02% (active)
Cc1ccc(-c2nc(/C=N/Nc3cc(C)nc4ccc(Br)cc34)c(C)o2)cc1 | -89% (active)
COc1ccc(C2c3ccc4ccccc4c3Oc3ncn(CCCn4ccnc4)c(=N)c32)cc1OC (stereo not given) | 47.5% (inactive)
CCCCCCCCO/N=C\c1c2c(O)c3c(O)c(C)c4c(c3c1O)C(=O)C(C)(O/C=C\C(OC)C(C)C(OC(C)=O)C(C)C(O)C(C)C(O)C(C)/C=C\C=C(\C)C(=O)N2)O4 (stereo not given) | 3.49% (active)
CC[C@@H](C(=O)[C@@H](C)[C@@H](O)[C@H](C)[C@@H]1O[C@@H]([C@@H](CC)C(=O)O)CC[C@@H]1C)[C@H]1OC2(C=C[C@@H](O)[C@]3(CC[C@@](C)([C@H]4CC[C@](O)(CC)[C@H](C)O4)O3)O2)[C@H](C)C[C@@H]1C (stereo not given in full) | -9.66% (active)
CCCC(=O)Oc1ccc(/C(=C(\C)c2ccc(Cl)cc2)c2ccc(OCCN(CC)CC)cc2)cc1 | -64.1% (active)
COc1ccc2nc3cc(Cl)ccc3c(NCCCNCCC(C)O)c2c1 (stereo not given) | -54% (active)
COc1ccc2c(c1)c1nc3cc(C)c(C)cc3nc1n2CCN(C)C | -2.58% (active)
N=C(N=C(N)N)N1CCOCC1 | 100% (inactive) and 101% (inactive)
Cc1ccc(C(=Nc2ccccc2)N=P(c2ccccc2)(c2ccccc2)c2ccccc2)cc1 | -83% (active)
C=C(C)[C@@H]1CC[C@]2(COC(=O)c3ccccc3C(=O)O)CC[C@]3(C)[C@H](CC[C@@H]4[C@@]5(C)CC[C@H](OC(=O)c6ccccc6C(=O)O)C(C)(C)[C@@H]5CC[C@]43C)[C@@H]12 | -22.5% [100 µM] (active)
